# Measured values taken from PubChem BioAssay (NCATS).
# Results filed as inconclusive are left out. A call without a number means that no potency is given here. Active and inactive are the calls of the source. Calls come from the whole dose curve; as a rule, active = well fitted inhibition curve with a large enough effect; inconclusive = small, poorly fitted or top-dose-only effect; inactive = no such curve, though single readings can be large or run the other way.
# Experiment: S16 Schwann cell PMP22 intronic element firefly luciferase assay (AID 624032); note: nearly all actives have a fitted effect of over 30% in size
# Settings: S16 rat Schwann cells, PMP22 element FLuc, 24 h; series mostly up to 57.5 µM
# Excerpt: Charcot-Marie-Tooth-Association [CMTA]
# National Center for Advancing Translational Sciences [NCATS]
# Charcot-Marie-Tooth (CMT) disease was first characterized by Jean-Martin Charcot and Pierre Marie in France and, independently, by Howard Henry Tooth in England in 1886. CMT is one of the most common inherited neurological diseases, affecting approximately 1 in 2,500 Americans. […] The most prevalent type of CMT is known as CMT1A and caused by a duplication of the PMP22 gene which leads to over-expression of this protein. PMP22 is a glycosylated intrinsic membrane protein accounting for 2-5% of the myelin protein content, and its over-expression results in demyelination and subsequently axonal loss.
# A pair of cellular transcription-based assays was developed in the S16 rat Schwann cell lines (Hai, M., et al., 2002) stably transfected with orthogonal reporters - firefly luciferase (Fluc) and beta-lactamase (beta-Lac) - whose expression is driven by an intronic regulatory element of the PMP22 gene (Jones, E.A., et al., 2011) to recapitulate endogenous expression of PMP22. The current assay employs Fluc to report on PMP22 expression. A comprehensive library of approved drugs, the NCGC Pharmaceutical Collection (Huang, R., et al., 2011), was screened in the cross-validating platform of the orthogonal reporter assays to identify drug modulators inhibitory towards PMP22 expression.
# A set of counter-screens was devised to address non-specific activity of the library. An ATP-dependent CellTiter-Glo assay (developed by Promega Corp) was utilized to control cell viability. In addition, biochemical Fluc enzyme assay was performed to assess direct inhibition of the Fluc enzymatic activity.
# Hai, M., Muja, N., DeVries, G.H., Quarles, R.H. and Patel, P.I. Comparative analysis of Schwann cell lines as model systems for myelin gene transcription studies. J Neurosci Res, 2002. 69(4): pp 497-508
# Huang, R., Southall, N., Wang, Y., Yasgar A., Shinn P., Jadhav, A. , Nguyen, D.-T. and Austin, C.P., The NCGC pharmaceutical collection: a comprehensive resource of clinically approved drugs enabling repurposing and chemical genomics. Sci Transl Med, 2011. 3(80): p. 80ps16.
# S16 Schwann cell PMP22 intronic element firefly luciferase assay
# The FLuc-expressing S16 cells were seeded in white solid 1536-well plates at between 500-750 cells/4uL in DMEM medium containing 10% FBS, w/o phenol red. After overnight incubation at 37 degree Celsius/5% C02, 23 nL of compounds or DMSO were delivered to each well using a pin tool, followed by 24h-incubation at 37 degree Celsius/5% C02. Then 4 uL ONE-Glo luminescent substrate mix (Promega) was added to each well. Luminescence was measured on a ViewLux plate reader (Perkin Elmer). The % activity was determined by normalizing to the average readings of PTC124 (a positive control) - treated cells relative to DMSO-treated cells (0% Activity). The concentration-effect curves were then classified based on curve quality (r2), response magnitude and degree of measured activity.
# Potency is the fitted concentration of half-maximal effect.
row,SMILES,Potency
1,CO,inactive
2,Cc1ccc(S(=O)(=O)NCl)cc1,inactive
3,Cc1ncc[nH]1,inactive
4,N[C@H](CC(=O)O)C(=O)O,inactive
5,O=S(=O)(O)CCCS(=O)(=O)O,inactive
6,Cc1cccc(Nc2ncccc2C(=O)O)c1C,inactive
7,CO/N=C(/C(=O)N[C@@H]1C(=O)N2C(C(=O)O)=C(COC(N)=O)CS[C@H]12)c1ccco1,inactive
8,C=CC(C)(O)CC/C=C(\C)CCC=C(C)C (stereo not given),inactive
9,C=Cc1ccc(S(=O)(=O)O)cc1,inactive
10,NC(N)=O,inactive
11,OCc1ccccc1,inactive
12,[O]=[Bi][O]C(=O)[O][Bi]=[O],inactive
13,O=C(O)[C@H]1C(=CCO)O[C@H]2CC(=O)N12,inactive
14,Cn1c(=O)c2c(ncn2CCOC(=O)C(C)(C)Oc2ccc(Cl)cc2)n(C)c1=O,32.2 µM (active)
15,[O]=[Bi][O][Bi]=[O],inactive
16,COC(=O)[C@@H](N)CS,inactive
17,C[C@]12CCC(=O)C[C@@H]1CC[C@@H]1[C@@H]2CC[C@]2(C)C=CC[C@@H]12,inactive
18,CCC(C(=O)NC(N)=O)c1ccccc1 (stereo not given),inactive
19,CN1CCCC(CN2c3ccccc3Sc3ccccc32)C1 (stereo not given),inactive
20,O=P(O)(O)OC[C@H]1O[C@](O)(COP(=O)(O)O)[C@@H](O)[C@@H]1O,inactive

row,SMILES,Potency
1,COc1ccc(/C=C/C(=O)O)cc1,inactive
2,O=P(O)(O)OP(=O)(O)OP(=O)(O)O,inactive
3,CN1C(=O)C[C@@H](C(=O)N[C@@H](Cc2cnc[nH]2)C(=O)N2CCC[C@H]2C(N)=O)NC1=O,inactive
4,NC(=S)N=Nc1ccc(NN=C(N)N)cc1,inactive
5,O=C(O)C1=C(CSc2nnnn2CS(=O)(=O)O)CS[C@@H]2[C@H](NC(=O)[C@H](O)c3ccccc3)C(=O)N12,inactive
6,CN=C1C=CC(=C(c2ccc(N(C)C)cc2)c2ccc(N(C)C)cc2)C=C1,14.4 µM (active)
7,CC12CCC(C1)C(C)(C)C2=O (stereo not given),inactive
8,CC(CC=O)CCCC(C)(C)O (stereo not given),inactive
9,C[C@H](CCC(=O)O)[C@H]1CC[C@H]2[C@@H]3CC[C@@H]4C[C@H](O)CC[C@]4(C)[C@H]3C[C@H](O)[C@]12C,inactive
10,O=C(O)c1ccc(NC(=O)[C@H](Cc2ccc(O)cc2)NC(=O)c2ccccc2)cc1,inactive
11,O=C1c2ccccc2C(=O)C1c1ccc(F)cc1,inactive
12,CC(C)(COP(=O)(O)OP(=O)(O)OC[C@H]1O[C@@H](n2cnc3c(N)ncnc32)[C@H](O)[C@@H]1OP(=O)(O)O)C(O)C(=O)NCCC(=O)NCCS (stereo not given in full),inactive
13,CCN(CC)CCC(=O)N1c2ccccc2Sc2ccc(C(F)(F)F)cc21,14.4 µM (active)
14,c1ccc(-n2cnnn2)cc1,inactive
15,O=[n+]1ccn([O-])c2ccccc21,inactive
16,O=C(OCc1ccccc1)c1ccc(O)cc1,inactive
17,CC(=O)Nc1ccc(OC(=O)c2ccccc2O)cc1,inactive
18,COc1cc(NCCCC(C)N)c2ncccc2c1 (stereo not given),6.42 µM (active)
19,O=C(NCCNCC(O)COc1ccc(O)cc1)N1CCOCC1 (stereo not given),inactive
20,O=C(CCCCCCCCCCCCC1CCCC1)Nc1ccc(S(=O)(=O)c2ccc(NC(=O)CCCCCCCCCCCCC3CCCC3)cc2)cc1,inactive
